The nature of assay [1]: AP1 Signaling Pathway (AID 357; active = well fitted curve in either direction with a large enough effect, not every such curve was filed as active;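 note: ME-180 reporter cells stimulated with EGF at its EC50 level; % is set by controls: 0 for no effect and ±100 for the full control effect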). The method in brief: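 Read-out was the 460nm/530nm emission ratio (excitation 405nm) after CCF4 loading for 2.5 hours at room temperature. Cells carried an AP-1-driven beta-lactamase reporter, were stimulated with EC50 EGF plus compound for 5 hours, and AC50 values came from titrations.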
Assay [2] addresses Cytochrome P450 1A2 (Homo sapiens) (UniProt P05177). Description: p450-cyp1a2 (AID 410; calls by dose curve;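 note: -100% = full effect of reference inhibitor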). The method in brief:
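20nM CYP1A2, 100uM Luciferin-ME (=Km), 100mM KPO4; cpd 10 min RT; +NADPH regen, 60 min RT; stop/detect 20 min; luminescence. Normalized to furafylline 57 uM = full inhibition.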

The nature of assay [3]: NFAT Signaling Pathway (AID 444; active = well fitted curve in either direction with a large enough effect, not every such curve was filed as active;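 note: carbachol stimulus at about its EC50 of 1 µM final; % is set by controls: 0 for no effect and ±100 for the full control effect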). The note with it: Jurkat NFAT-bla M1, carbachol, beta-lactamase ratio, 5 h; at 17.2 µM (top of the series) unless noted. The method in brief:
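Read-out: CCF4 FRET ratio (460 nm/530 nm) after 1 h RT dye loading, used for %activity and AC50 from titration series. Cells: Jurkat NFAT-β-lactamase/M1 line, treated with compound plus 1 uM carbachol for 5 h, 37 °C.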

Assay [4] in a line: Stat Signaling Pathway (AID 446; active = well fitted curve in either direction with a large enough effect, not every such curve was filed as active;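 note: ME-180 cervical cancer cells given 40 pM IL-6 alongside compound; SIE-controlled beta-lactamase reporter measured as 460/530 nm FRET emission ratio; % is set by controls: 0 for no effect and ±100 for the full control effect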). The method in brief:
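Overnight-plated ME-180 cells bearing a STAT Inducible Element beta-lactamase reporter; 5 h co-exposure to compound and 40 pM IL-6; values normalized to 300 pM IL-6 and 125 nM JAK inhibitor controls.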

Assay [5] addresses Glucocorticoid receptor (Homo sapiens) (UniProt P04150). Description: GR-GFP Redistribution (AID 450;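 active = compounds whose dose series gives a full or clear partial fitted curve of increased nuclear translocation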; note: potency is the fitted concentration of half-maximal effect). The note with it: U2OS GR-GFP nuclear translocation, laser cytometry, 2 h.
For assay [6] the target is unchanged. In words: GR-EFC Redistribution (AID 451; calls by dose curve; note: potency is the fitted concentration of half-maximal effect). The note with it: CHO-K1 GR-EFC translocation, beta-gal luminescence, 2 h. The method in brief: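 Translocation of GR-ED fusion to nuclear EA restores b-gal, read by luminescence after 1 h room-temperature detection. Engineered CHO-K1 biosensor cells, 1,000/well, exposed 2 h at 37 C to titrations up to 46 uM final.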

Assay [7] concerns the target Mitogen-activated protein kinase 10 (Mus musculus) (UniProt Q61831). In words: JNK3 AlphaScreen Assay (AID 530; active = well fitted curve in either direction with a large enough effect, not every such curve was filed as active;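 note: kinase came from lysate of stimulated human HepG2 cells; signal reports phosphorylation of biotinylated GST-cJun 1-79 at Ser73 with 10 µM ATP; % is set by controls: 0 for no effect and ±100 for the full control effect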). The method in brief: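 Kinase buffer: 20 mM Tris-HCl pH 7.6, 10 mM MgCl2, 1 mM DTT, 0.1 mM Na3VO4, 0.01% Tween-20; ATP 10 uM. Substrate biotin-GST-cJun(1-79), enzyme from activated HepG2 lysates. Detection by Ser73 phospho-antibody AlphaScreen.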
The target of assay [8] is 3',5'-cyclic-AMP phosphodiesterase 4B (Homo sapiens) (UniProt Q07343). In words: qHTS Assay for Inhibitors of PDE-IV (AID 607; active = well fitted activation curve with a large enough effect in the main read-out, with a control signal flat, not every such curve was filed as active; note: % of control where 0% means no effect). The method in brief:
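Live HEK293 cells with a modified cyclic nucleotide-gated (CNG) channel report intracellular cAMP via membrane-potential dye fluorescence (ex 535/em 590 nm). Endogenous PDE-IV was targeted. Compounds were tested at up to 22.9 uM final; RO 20-1724 100 uM served as control.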

Assay [9] can be described thus: qHTS Assay for Lipid Storage Modulators (AID 1519; calls by dose curve). The note with it: Drosophila S3 cells, BODIPY lipid droplet/cell ratio, laser cytometry, cells loaded with oleic acid; for activity change, negative = inhibition: at 25.7 µM (top of the series). The method in brief:
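Cells seeded at 5,000 per well were treated with compounds over a concentration series and loaded with oleic acid (400 uM, as added). Lipid droplet fluorescence (488 nm excitation, 500-530 nm channel) was read by laser-scanning cytometry and normalized to 20 uM Triacsin C.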

In assay [10] the target is Ubiquitin carboxyl-terminal hydrolase 1 (Homo sapiens) (UniProt O94782). Description: Inhibitors of USP1/UAF1: Pilot qHTS (AID 504865).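 Note: rhodamine fluorescence freed from ubiquitin-rhodamine substrate followed over time; top concentration of the series differs between compounds; % is set by controls: 0 for no effect and ±100 for the full control effect; nearly all actives have a fitted effect of over 35% in size.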 The method in brief:
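1nM USP1/UAF1 + cpd, 15 min RT; start w/ Ub-Rho 150nM final; kinetic FL 480/540 nm, 6 reads q60 s. Buffer 50mM HEPES pH 7.8, 0.5mM EDTA, 1mM TCEP, 0.01% Tween-20, 0.1 mg/ml BSA.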

A short description of assay [11]: S16 Schwann cell viability assay (CellTiter-Glo assay) (AID 624031).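 Note: native untransfected S16 rat Schwann cells; cellular ATP luminescence as a viability measure; plate controls were DMSO-treated cells for no effect and cell-free wells for full effect; nearly all actives have a fitted effect of over 70% in size.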 The method in brief:
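Parental S16 cells, 24 h compound, 37 °C. ATP-luminescence viability; DMSO = 0% activity, empty wells as reference; curves classified by fit quality and efficacy.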

Assay [12] in a line: S16 Schwann cell PMP22 intronic element firefly luciferase assay (AID 624032).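 Note: plate controls were DMSO for no effect and PTC124 positive control mean for full effect; nearly all actives have a fitted effect of over 30% in size.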 The method in brief: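 Luciferase reporter of PMP22 intronic-element expression in stably transfected S16 rat Schwann cells, read by ONE-Glo luminescence after 24 h compound exposure at 37 C. Activity scaled between DMSO (0%) and positive-control PTC124; concentration-effect curves quality-classified.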

Assay [13] in a line: qHTS profiling for inhibitors of Plasmodium falciparum proliferation (AID 504749).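 Note: 0% = DMSO vehicle and full inhibition = artemisinin control; nearly all actives have a fitted effect of over 60% in size.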 As to conditions: P. falciparum in erythrocytes, SYBR Green DNA, 72 h. The method in brief:
(§1)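 In a 72 h erythrocytic culture (37 C, humidified, 5% CO2) at 2.5% hematocrit and 0.3% starting parasitemia, compounds were tested; SYBR Green I in detergent lysis buffer stained parasite DNA overnight.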

Another assay relates to 3D7. The description is as above. As to conditions: P. falciparum in erythrocytes, SYBR Green DNA, 72 h; series mostly up to 12.8 µM. The method in brief: as §1
The next assay has as its system AS120. Described as above. As to conditions: P. falciparum in erythrocytes, SYBR Green DNA, 72 h; series mostly up to 12.8 µM. The method in brief:
as §1

The next assay has as its system ATS189. The assay is described as above. The note with it: P. falciparum in erythrocytes, SYBR Green DNA, 72 h; series mostly up to 12.8 µM. The method in brief: as §1
The subject of a further assay is CP217. The description is as above. The note with it: P. falciparum in erythrocytes, SYBR Green DNA, 72 h; series mostly up to 12.8 µM. The method in brief: as §1
A further assay concerns CP247. The description is as above. The note with it: P. falciparum in erythrocytes, SYBR Green DNA, 72 h; series mostly up to 12.8 µM. The method in brief:
as §1

For the next assay, the system named is CP250. Described as above. As to conditions: P. falciparum in erythrocytes, SYBR Green DNA, 72 h; series mostly up to 12.8 µM. The method in brief:
as §1

The next assay relates to SC27B. The assay is described as above. As to conditions: P. falciparum in erythrocytes, SYBR Green DNA, 72 h; series mostly up to 12.8 µM. The method in brief: as §1
[14] abbreviates: measured here: cell count channel max response.
Where [15] appears, read: measured here: lipid channel max response.

Records with an inconclusive call do not appear. Active and inactive are the calls of the source. Unless noted, calls come from the whole dose curve; as a rule, active = well fitted curve in the direction sought with a large enough effect; inconclusive = small, poorly fitted or top-dose-only effect, or another doubt; inactive = no such curve, though single readings can be large; an effect the other way counts as inactive or inconclusive.

Cytochrome P450 1A2 (Homo sapiens), sequence (P05177 whole entry, looked up): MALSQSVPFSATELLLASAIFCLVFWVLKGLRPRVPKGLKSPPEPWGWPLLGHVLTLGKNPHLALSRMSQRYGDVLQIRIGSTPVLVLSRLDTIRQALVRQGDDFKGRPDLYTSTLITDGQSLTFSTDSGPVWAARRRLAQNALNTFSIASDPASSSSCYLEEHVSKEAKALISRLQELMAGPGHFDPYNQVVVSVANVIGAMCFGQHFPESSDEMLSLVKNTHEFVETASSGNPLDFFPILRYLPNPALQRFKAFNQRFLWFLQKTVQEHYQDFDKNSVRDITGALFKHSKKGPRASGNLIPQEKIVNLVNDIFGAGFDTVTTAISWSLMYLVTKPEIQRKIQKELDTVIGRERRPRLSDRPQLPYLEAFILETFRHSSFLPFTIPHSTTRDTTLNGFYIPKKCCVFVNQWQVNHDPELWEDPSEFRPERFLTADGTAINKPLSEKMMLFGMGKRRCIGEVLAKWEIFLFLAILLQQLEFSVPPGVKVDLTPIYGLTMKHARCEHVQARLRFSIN
Ubiquitin carboxyl-terminal hydrolase 1 (Homo sapiens), sequence (O94782 whole entry, looked up): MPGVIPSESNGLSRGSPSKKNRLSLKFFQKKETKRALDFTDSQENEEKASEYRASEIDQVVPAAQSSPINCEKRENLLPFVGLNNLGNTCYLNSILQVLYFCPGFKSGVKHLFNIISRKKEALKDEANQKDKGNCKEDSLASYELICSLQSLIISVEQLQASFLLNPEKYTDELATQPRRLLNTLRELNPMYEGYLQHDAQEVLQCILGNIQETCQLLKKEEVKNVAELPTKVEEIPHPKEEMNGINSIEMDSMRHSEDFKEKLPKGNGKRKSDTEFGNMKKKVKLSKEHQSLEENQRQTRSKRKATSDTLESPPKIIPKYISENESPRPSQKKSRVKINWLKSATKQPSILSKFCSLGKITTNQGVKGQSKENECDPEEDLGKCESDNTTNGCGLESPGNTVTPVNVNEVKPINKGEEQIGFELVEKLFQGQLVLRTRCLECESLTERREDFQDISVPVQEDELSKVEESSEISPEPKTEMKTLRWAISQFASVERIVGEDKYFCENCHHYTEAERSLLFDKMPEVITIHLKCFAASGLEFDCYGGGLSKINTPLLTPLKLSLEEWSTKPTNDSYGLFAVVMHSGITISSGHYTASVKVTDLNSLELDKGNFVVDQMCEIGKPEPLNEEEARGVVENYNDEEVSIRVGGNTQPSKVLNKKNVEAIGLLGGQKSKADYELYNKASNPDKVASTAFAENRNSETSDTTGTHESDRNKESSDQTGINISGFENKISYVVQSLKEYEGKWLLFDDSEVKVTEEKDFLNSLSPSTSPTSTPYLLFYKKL
Glucocorticoid receptor (Homo sapiens), sequence (P04150 whole entry, looked up, the tested form may be a part): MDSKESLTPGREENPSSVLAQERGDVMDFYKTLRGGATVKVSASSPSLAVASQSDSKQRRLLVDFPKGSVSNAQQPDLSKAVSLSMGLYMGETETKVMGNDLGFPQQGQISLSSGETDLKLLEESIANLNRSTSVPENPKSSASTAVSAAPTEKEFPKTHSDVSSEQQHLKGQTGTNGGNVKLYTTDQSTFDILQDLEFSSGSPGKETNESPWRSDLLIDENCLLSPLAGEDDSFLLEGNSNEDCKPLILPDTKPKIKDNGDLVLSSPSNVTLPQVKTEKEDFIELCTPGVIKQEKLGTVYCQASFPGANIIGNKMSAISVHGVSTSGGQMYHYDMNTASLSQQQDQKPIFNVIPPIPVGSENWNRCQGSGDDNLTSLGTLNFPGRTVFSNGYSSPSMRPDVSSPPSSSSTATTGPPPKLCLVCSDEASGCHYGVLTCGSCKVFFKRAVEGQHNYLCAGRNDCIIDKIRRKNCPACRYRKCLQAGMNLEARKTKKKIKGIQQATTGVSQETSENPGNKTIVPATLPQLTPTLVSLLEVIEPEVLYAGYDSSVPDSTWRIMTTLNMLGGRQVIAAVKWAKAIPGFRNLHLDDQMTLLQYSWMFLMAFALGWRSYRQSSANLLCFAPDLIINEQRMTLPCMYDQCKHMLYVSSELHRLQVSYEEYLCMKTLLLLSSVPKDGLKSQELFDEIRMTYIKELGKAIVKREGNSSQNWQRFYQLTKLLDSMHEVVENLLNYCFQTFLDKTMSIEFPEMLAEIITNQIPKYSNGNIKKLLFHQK
3',5'-cyclic-AMP phosphodiesterase 4B (Homo sapiens), sequence (Q07343 whole entry, looked up): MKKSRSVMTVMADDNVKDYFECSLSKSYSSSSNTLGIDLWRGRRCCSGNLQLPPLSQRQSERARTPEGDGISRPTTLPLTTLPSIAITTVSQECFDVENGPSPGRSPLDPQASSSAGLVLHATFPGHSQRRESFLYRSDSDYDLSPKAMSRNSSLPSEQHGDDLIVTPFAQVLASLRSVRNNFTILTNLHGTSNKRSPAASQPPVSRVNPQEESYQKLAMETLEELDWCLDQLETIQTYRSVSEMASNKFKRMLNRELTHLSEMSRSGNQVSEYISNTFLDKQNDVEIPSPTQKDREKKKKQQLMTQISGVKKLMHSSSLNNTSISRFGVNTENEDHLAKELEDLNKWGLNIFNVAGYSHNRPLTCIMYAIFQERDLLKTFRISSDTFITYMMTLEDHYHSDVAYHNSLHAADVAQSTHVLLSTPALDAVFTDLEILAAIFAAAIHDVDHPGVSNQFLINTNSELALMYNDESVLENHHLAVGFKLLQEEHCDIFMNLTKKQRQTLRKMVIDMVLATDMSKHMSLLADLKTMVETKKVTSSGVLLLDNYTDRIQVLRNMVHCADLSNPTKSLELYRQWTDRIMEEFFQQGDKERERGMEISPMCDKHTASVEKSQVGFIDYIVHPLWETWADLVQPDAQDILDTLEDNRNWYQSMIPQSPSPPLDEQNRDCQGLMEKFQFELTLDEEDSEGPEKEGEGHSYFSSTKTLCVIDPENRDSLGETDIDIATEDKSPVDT

On to `CC(=O)N[C@H]1[C@@H](O[C@@H](C)C(=O)O)[C@H](O)[C@H](CO)O[C@@H]1O`, for which the compound was classed as inactive in assay [1], in [4] and in assay [8]. The Potency entry in assay [2], in [7] and in [10] was “inactive” throughout. The activity change, negative = inhibition in [3] was 4.75% (inactive); in [9] it was -1.67% (inactive). Further, the Potency in [5] and in [6] was > 20.6 µM (inactive) each time. Besides, the max response in assay [9] (setting [14]) was found to be 7.96%; in assay [9] (setting [15]), 4.82%.

As to `C[C@]1(OC(=O)/C=C\c2ccccc2)C[C@@H](O)[C@@]2(O)C=CO[C@@H](O[C@H]3O[C@@H](CO)[C@@H](O)[C@@H](O)[C@@H]3O)[C@H]21`, the result in [1], in [4] and in assay [8] was inactive. Besides, the Potency result in assay [2], in [7] and in assay [10] was “inactive” each time. For the same compound, the results for the activity change, negative = inhibition in assay [3] and in [9] were -11% (inactive) and -2.22% (inactive), respectively. In addition, the Potency in assay [5] and in [6] was > 20.6 µM (inactive) each time. Also, the max response was -15.8% in assay [9] (setting [14]) and -17.4% in assay [9] (setting [15]).

As to `Clc1cnccn1`, the outcome in assay [1], in [4] and in [8] was inactive. Further, the Potency entry in [2], in assay [7] and in assay [10] was “inactive” in each case. Further, the values for the activity change, negative = inhibition in assay [3] and in assay [9] were -22.8% (inactive) and 2.5% (inactive), respectively. Further, the Potency in assay [5] and in assay [6] was > 20.6 µM (inactive) throughout. The max response is 8.49% in [9] (setting [14]) and 10.5% in assay [9] (setting [15]).

In the case of `CCOC(=O)[C@H](CCc1ccccc1)N[C@@H](C)C(=O)N1[C@H](C(=O)O)C[C@H]2CCC[C@@H]21`, the compound was classed as inactive in assay [1], in [4], in assay [8] and in assay [11]. For the same compound, the Potency result (in [2]; in assay [7]; in [12]; with 3D7; with AS120; in the assay with ATS189) was “inactive” throughout. Besides, the Potency entry in the assay on CP217, in the assay with CP247, in the assay with CP250 and with SC27B was “inactive” each time. Moreover, the activity change, negative = inhibition is -18.7% (inactive) in assay [3] and -3.49% (inactive) in [9]. The Potency in assay [5] and in [6] was > 20.6 µM (inactive) in each case. Also, the max response in assay [9] (setting [14]) was -8.48%; in assay [9] (setting [15]) it was -7.94%. Further, the activity, negative = inhibition is 14.3% (inactive) in [13] (at 28.7 µM (top of the series), parasite line A) and 4.68% (inactive) in assay [13] (at 28.7 µM (top of the series), parasite line B).

As for `CC(=O)OCC(=O)[C@@]1(O)CC[C@@H]2[C@H]3CCC4=CC(=O)C=C[C@]4(C)[C@]3(F)[C@@H](O)C[C@@]21C`, the outcome in assay [1], in assay [4], in [8] and in [11] was inactive. The Potency result (in [2]; in assay [7]; in [10]; in [12]; in the assay on 3D7; in the assay with AS120) was “inactive” in each case. Besides, the Potency result in the assay on ATS189, in the assay on CP217, in the assay on CP247, in the assay on CP250 and in the assay on SC27B was “inactive” throughout. Further, the activity change, negative = inhibition in assay [3] is -2.98% (inactive); in assay [9] it was 0.563% (inactive). The Potency in [5] is 0.00326 µM (active); in [6], 0.035 µM (active). Besides, the max response in assay [9] (setting [14]) was 15.5%; in assay [9] (setting [15]), -0.686%. In addition, the activity, negative = inhibition in assay [13] (at 12.8 µM (top of the series), parasite line A) was -3.89% (inactive); in assay [13] (at 12.8 µM (top of the series), parasite line B) it was 16% (inactive).
